In all, about 16,000 compounds went through this assay and about 5,700 (36%) were called active. Roughly 24% stayed inconclusive and do not appear here. This is one part of the list. A number with no mark means an inactive call. Calls come from the whole dose curve; as a rule, active = well fitted curve in the direction sought with a large enough effect; inconclusive = small, poorly fitted or top-dose-only effect, or effect the other way; inactive = no such curve, though single readings can be large or run the other way.
% is set by controls: 0 for no effect and ±100 for the full control effect.

Chain of Cytochrome P450 1A2 (Homo sapiens) (P05177 whole entry, looked up): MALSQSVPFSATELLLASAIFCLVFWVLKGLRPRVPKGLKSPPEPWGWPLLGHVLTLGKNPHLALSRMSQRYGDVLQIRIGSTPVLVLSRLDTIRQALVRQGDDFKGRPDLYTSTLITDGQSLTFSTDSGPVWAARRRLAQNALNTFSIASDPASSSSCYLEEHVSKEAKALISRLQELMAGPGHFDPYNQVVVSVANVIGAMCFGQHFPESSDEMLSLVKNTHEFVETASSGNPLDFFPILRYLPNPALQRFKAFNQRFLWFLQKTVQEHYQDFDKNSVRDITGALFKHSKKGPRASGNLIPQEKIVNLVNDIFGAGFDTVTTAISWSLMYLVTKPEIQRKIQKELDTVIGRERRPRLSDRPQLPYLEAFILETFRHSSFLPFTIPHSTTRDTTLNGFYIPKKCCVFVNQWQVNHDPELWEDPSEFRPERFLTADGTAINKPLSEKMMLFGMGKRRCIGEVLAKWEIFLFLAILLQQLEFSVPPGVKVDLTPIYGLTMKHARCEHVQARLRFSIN

This assay has as its target Cytochrome P450 1A2 (Homo sapiens) (UniProt P05177). In words: Cytochrome panel assay with activity outcomes. The conditions noted are these: recombinant CYP, pro-luciferin dealkylation, luminescence, p450-cyp1a2; series mostly up to 57.1 µM; activity, negative = inhibition: at the top concentration.
With `O=C(NC(N1CCCC1)C(Cl)(Cl)Cl)c1ccccc1` (centres undefined), the concentration at half-maximal activity (AC50) is 11.2 µM (active).
Regarding `CN(C)/C=N/c1ncc(C(=O)c2ccc3ccccc3c2)s1`, the half-maximal activity concentration (AC50) is 2.51 µM (active).
As to `CCN1C(=O)[C@H]2[C@H]3[C@H](O)[C@H](O)C/C(=N/OC[C@@H](O)COCc4ccco4)[C@@H]3CC[C@@H]2C1=O`, the activity, negative = inhibition is -5.56% [at 11.4 µM].
In the case of `CCc1ccccc1NC(=O)c1ccc(-n2c(C)ccc2C)cc1`, the concentration at half-maximal activity (AC50) was 14.1 µM (active).
Turning to `c1csc(CNc2ncnc3ccc(-c4ccoc4)cc23)c1`, the concentration at half-maximal activity (AC50) is 3.16 µM (active).
In the case of `CN(C)C=Nc1ccc2nn(-c3ccccc3)nc2c1`, the AC50 was 0.708 µM (active).
With `Cc1cccc(CNc2ncnc3ccc(-c4cccc(C#N)c4)cc23)c1`, the AC50 is 0.631 µM (active).
As for `COc1ccc2sc3ccccc3c(=O)c2c1OC`, the AC50 is 3.55 µM (active).
Same read-out and setting: the figure for `CN(C)c1ncc2ncc(=O)n(CCc3ccccc3)c2n1` is 0.794 µM (active).
As for `Cc1ccc(N2C(=O)C(Cl)=C(NCc3ccccc3)C2=O)c(C)c1`, the AC50 is 11.2 µM (active).
With `CCC(C)NS(=O)(=O)c1ccc(OCC(=O)Nc2ccc3c(c2)OCCO3)cc1` (centres undefined), the “activity, negative = inhibition” value was -11.9%.
For the compound `Cc1ccc(-c2nnc(-c3ccccc3S(=O)(=O)Cc3ccc(Cl)cc3)o2)cc1`, the “activity, negative = inhibition” value is -27.6%.
As to `O=C(CSc1nc2ccccc2c2ccccc12)c1ccccc1`, the concentration at half-maximal activity (AC50) is 0.251 µM (active).
Take `CCOC(=O)N1CCC(NS(=O)(=O)c2ccc3c(c2)C(C)(C)C(=O)N3C)CC1`: the “activity, negative = inhibition” value was 14%.
Take `CC(C)(C)n1ncc2c(=O)n(CC(=O)NCc3ccccc3Cl)cnc21`: the “activity, negative = inhibition” value is -14.5%.
On to `COc1ccccc1Nc1nc(-c2sc(NC(=O)c3ccc([N+](=O)[O-])cc3)nc2C)cs1`, for which the “activity, negative = inhibition” value was -20.4%.
As to `O=C(Nc1cccc(F)c1)N1CCC2(CC1)CCN(C(=O)c1csnn1)CC2`, the “activity, negative = inhibition” value was -6.38%.
In the case of `Cc1ccc(C(=O)NCCNC(=O)CN2CCOCC2)cc1`, the AC50 result was “inactive”.
As for `O=c1c(-c2cc(F)cc(F)c2)nc2cncnc2n1C1CC1`, the AC50 was 1.26 µM (active).
Consider `Cc1ccc(NC(=O)CCC(=O)NNC(=O)c2ccco2)cc1C`, for which the “activity, negative = inhibition” value was -17.2%.
In the case of `Cc1cc(N2CCOCC2)nc(SCc2ccc(Cl)cc2Cl)n1`, the AC50 is 2.51 µM (active).
For the compound `CCOc1cc(C2CC(=O)c3c(ccc4ccccc34)N2)ccc1O` (centres undefined), the “activity, negative = inhibition” value was -10.8%.
On to `CCOc1cc(NC(=O)c2cccs2)c(OCC)cc1NC(=O)c1ccco1`, for which the “activity, negative = inhibition” value is -27%.
For the compound `COc1cccc(C=NC=Nc2cccc(OC)c2)c1`, the AC50 was 1 µM (active).
`COCCCNCCCCOc1c(Cl)cc(C)cc1Br`: the AC50 is 0.562 µM (active).
Take `Cc1ccc(C(=O)c2cn[nH]c2-c2cc(Cl)ccc2O)cc1`: the AC50 was 14.1 µM (active).
In the case of `CC(C)c1ccc(C(=O)CC2(O)C(=O)N(CN3CCOCC3)c3ccccc32)cc1` (centres undefined), the “activity, negative = inhibition” value was -15.9%.
`CN1CCN(c2ncnc3ccc(-c4ccc(C(=O)N(C)C)cc4)cc23)CC1`: the “activity, negative = inhibition” value is -11.4%.
For `CC[C@H](C(=O)c1cccs1)C(O)(C(F)(F)F)C(F)(F)F`, the activity, negative = inhibition was -17.5% [at 2.29 µM].
As for `CC(=O)N1CCC[C@@]2(CCN(c3ccccc3)C2)C1`, the “activity, negative = inhibition” value was 5.33%.
As to `FC(F)(F)c1cc(-c2ccco2)nc(NCc2cccs2)n1`, the half-maximal activity concentration (AC50) is 0.158 µM (active).
`COc1cc2c(cc1NC(=O)Nc1ccccc1)oc1ccccc12`: the concentration at half-maximal activity (AC50) was 2 µM (active).
With `COc1ccc(NC(=O)COc2ccc(CNCCCN3CCOCC3)cc2OC)cc1`, the “activity, negative = inhibition” value was -19.7%.
Regarding `COc1ccc(/C(O)=C2\C(=O)C(=O)N(c3cc(C)on3)C2c2ccc(OC)c(OC)c2)cc1OC` (centres undefined), the “activity, negative = inhibition” value is -1.53%.
As for `CCCCOC(=O)c1ccc(O)cc1`, the half-maximal activity concentration (AC50) is 0.0794 µM (active).
For `CCCCOc1ccc(C(=O)N/C(=C\c2cccc([N+](=O)[O-])c2)C(=O)OCCC)cc1`, the “activity, negative = inhibition” value was -18.3%.
Consider `CN(C)c1ccnc(-c2cccc(NS(C)(=O)=O)c2)n1`, for which the concentration at half-maximal activity (AC50) was 1.58 µM (active).
In the case of `COc1ccccc1CN1CC2(CCN(C(=O)c3ccncc3)CC2)C1`, the “activity, negative = inhibition” value was -10.9%.
Turning to `N=C(N)SCCN`, the “activity, negative = inhibition” value was -7.64%.
On to `C[Si](C)(c1ccc(C(=O)O)cc1)c1ccc(C(=O)O)cc1`, for which the activity, negative = inhibition was -13% [at 11.4 µM].
Regarding `CCCCOc1ccc(C(=O)NCc2ccco2)cc1`, the AC50 was 1.26 µM (active).
Regarding `CNc1cc(-c2ccccc2C)ncn1`, the concentration at half-maximal activity (AC50) was 10 µM (active).
Consider `COc1ccc([C@@H]2CC(=O)c3c(O)cc(O[C@H]4O[C@@H](CO[C@H]5O[C@@H](C)[C@@H](O)[C@@H](O)[C@@H]5O)[C@@H](O)[C@@H](O)[C@@H]4O)cc3O2)cc1O`, for which the “activity, negative = inhibition” value was -0.0093% [at 25.6 µM].
Take `O=C(Cn1ccc(=O)[nH]c1=O)Nc1ccc(C(=O)O)c(O)c1`: the activity, negative = inhibition was -16.5% [at 2.29 µM].
On the same count and under the same terms, the figure for `Cc1c(Br)c([N+](=O)[O-])nn1CC(=O)NCc1ccccn1` is -24%.
On to `O=C(NNS(=O)(=O)c1ccc(Cl)cc1)C1CCN(Cc2ccccc2)CC1`, for which the “activity, negative = inhibition” value was 2.88%.
In the case of `c1ccc(C2CCC(N3CCC(N4CCCCC4)CC3)CC2)cc1` (centres undefined), the “activity, negative = inhibition” value is -5.53%.
`CC(C)(C)n1nc(-c2ccc(Cl)cc2)c2c(N)ncnc21`: the half-maximal activity concentration (AC50) was 1 µM (active).
Turning to `O=C1C=CC(=Nc2cccc3c(N=C4C=CC(=O)O4)cccc23)O1`, the activity, negative = inhibition is -14% [at 11.4 µM].

A word on the AC50: it is the midpoint of the concentration-response curve, whichever way the signal moves.

Source of the values: PubChem BioAssay AID1851 (National Center for Advancing Translational Sciences (NCATS), 2009).
